In PubChem BioAssay (EPA / NIEHS):
Results filed as inconclusive are left out. The source made the active and inactive calls. The calls were made as follows: active = hit-call score of the fitted dose curve at least 0.9, where 1 is the maximum; inconclusive = response in the unintended direction; inactive = score below 0.9.

Assays:
[1] = TOX21_p53_BLA_p2_viability: Viability Assessment in the Tox21 HCT-116 p53 Agonism Beta-lactamase Assay, Phase 2 (AID 2283591);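 also: actives lower the ATP signal meaning cytotoxicity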
Summary of the method: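 Cytotoxicity readout: CellTiter-Glo ATP luminescence, 30 min at room temperature, after the beta-lactamase read. Cells were HCT116 exposed 16 h at 37C to compounds pin-transferred at 217-fold dilution from DMSO stocks.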

[2] = biological target: Cellular tumor antigen p53 (Homo sapiens) (UniProt P04637); experiment: TOX21_p53_BLA_p2_ratio: Tox21 HCT-116 p53 Agonism Beta-lactamase Assay, Ratio, Phase 2 (AID 2283592)
Summary of the method: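 First, HCT116 reporter cells settle for 5 h at 37C. Next, DMSO compound solutions are pinned in (217-fold dilution) and left 16 h. Finally, CCF4-AM substrate is loaded 2 h at room temperature and the 460/530 nm ratio read.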

[3] = TOX21_p53_BLA_p3_viability: Viability Assessment in the Tox21 HCT-116 p53 Agonism Beta-lactamase Assay, Phase 3 (AID 2283593);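 also: cells exposed to compound for 16 h before reading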
Summary of the method: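 Cellular ATP was quantified by CellTiter-Glo luminescence, read after 30 min at room temperature. Beforehand, HCT116 cells (4000/well) received compound 5 h post-seeding, 217-fold diluted from DMSO, then incubated 16 h at 37C.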

[4] = biological target: Cellular tumor antigen p53 (Homo sapiens) (UniProt P04637); experiment: TOX21_p53_BLA_p3_ratio: Tox21 HCT-116 p53 Agonism Beta-lactamase Assay, Ratio, Phase 3 (AID 2283596)
Summary of the method: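 Cells were seeded at 4000/well, rested 5 h at 37C, then dosed with DMSO compound solutions (217-fold dilution) for 16 h. CCF4-AM substrate was loaded for 2 h at room temperature, and the 460/530 nm emission ratio was fitted for gain of signal versus DMSO.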

[5] = biological target: Cellular tumor antigen p53 (Homo sapiens) (UniProt P04637); experiment: TOX21_p53_BLA_p5_ratio: Tox21 HCT-116 p53 Agonism Beta-lactamase Assay, Ratio, Phase 5 (AID 2283599)
Summary of the method: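 Beta-lactamase reporter ratio (blue 460 nm over green 530 nm, 405 nm excitation) after 2 h CCF4-AM loading, in HCT-116 cells exposed 16 h at 37 C to compounds pinned at 217-fold dilution. Increases relative to DMSO baseline scored.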

[6] = TOX21_p53_BLA_p5_viability: Viability Assessment in the Tox21 HCT-116 p53 Agonism Beta-lactamase Assay, Phase 5 (AID 2283600)
Summary of the method: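 Decreased CellTiter-Glo luminescence denotes lost viability. Exposure: 16 h at 37C, 5% CO2, with compounds from DMSO stocks diluted 217-fold in wells of 4000 cells.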

[7] = biological target: Cellular tumor antigen p53 (Homo sapiens) (UniProt P04637); experiment: TOX21_p53_BLA_p4_ratio: Tox21 HCT-116 p53 Agonism Beta-lactamase Assay, Ratio, Phase 4 (AID 2283601)
Summary of the method: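 Signal is the blue/green (460nm/530nm) ratio of cleaved versus uncleaved CCF4-AM substrate, read after 2 h substrate loading. Cells were HCT116 carrying the p53-responsive beta-lactamase reporter, dosed 16 h at 37C, 5% CO2; CellTiter-Glo measured in parallel.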

Measured: outcome

Sequence of Cellular tumor antigen p53 (Homo sapiens) (P04637 whole entry, looked up): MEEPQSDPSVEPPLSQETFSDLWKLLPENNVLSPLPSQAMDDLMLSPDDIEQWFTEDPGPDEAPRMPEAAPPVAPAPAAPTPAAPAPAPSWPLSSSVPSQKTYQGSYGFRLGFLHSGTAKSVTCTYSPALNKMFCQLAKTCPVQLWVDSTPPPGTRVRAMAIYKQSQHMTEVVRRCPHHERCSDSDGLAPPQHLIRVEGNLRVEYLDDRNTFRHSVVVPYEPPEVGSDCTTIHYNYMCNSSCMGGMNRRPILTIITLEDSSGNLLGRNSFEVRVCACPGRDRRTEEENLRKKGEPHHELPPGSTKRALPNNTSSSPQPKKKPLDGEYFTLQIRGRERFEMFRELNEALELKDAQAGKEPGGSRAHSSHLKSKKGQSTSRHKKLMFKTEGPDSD

ClC(Cl)(Cl)Br
inactive: all assays above

CC(C)(C)NCC(O)c1cc(Cl)c(N)c(Cl)c1 (configuration not stated)
not listed: [5] | [6]
inactive: all other assays above

CCNC1(c2cccs2)CCCCC1=O (configuration not stated)
not listed: [6] | [7]
inactive: all other assays above

NC(=O)CN1CCCC1=O
not listed: [6]
inactive: all other assays above

O=[N+]([O-])C(Br)Br
inactive: all assays above

O=C(Nc1ccccc1)N(Cc1ccc(Cl)cc1)C1CCCC1
inactive: all assays above
